# In PubChem BioAssay AID686979 (National Center for Advancing Translational Sciences (NCATS), 2013):
# Where “and” joins values, the source holds several entries; their conditions need not be identical. Equal values may be shown once. About 50,000 (12%) of roughly 420,000 compounds were called active. Where a call stands in place of a potency, no number is given. About 26% were inconclusive and are not listed. The sample holds actives, similar compounds and a random draw of the others, so the mix is not that of the screen. The call rests on the fitted dose curve; in most records, active means well fitted inhibition curve with a large enough effect; inconclusive means small, poorly fitted or top-dose-only effect; inactive means flat fitted curve, though single readings scatter. A structure can be active in one record and inactive in another.
# Experiment: qHTS for Inhibitors of human tyrosyl-DNA phosphodiesterase 1 (TDP1): qHTS in cells in presence of CPT; further: nearly all actives have a fitted effect of over 55% in size
# Conditions: chicken DT40 Tdp1-/-;hTDP1 cells + 20 nM CPT, ATP luminescence, 48 h; series mostly up to 46.2 µM
# Outline: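 Chicken DT40 Tdp1-/- cells complemented with human TDP1, 400 cells/well, exposed to compounds plus 20 nM camptothecin for at least 48 h at 37 C; viability read as ATP content by CellTiter-Glo luminescence.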
# Potency means the concentration at half of the fitted maximal effect.
row,Compound,Potency
1,CCC(C)C1(C2CCCC2)NC(=O)NC1=O (stereo not given),inactive
2,COc1ccc(-n2nnnc2SCC(=O)Nc2ccccc2)cc1,inactive
3,C/C(=N\NC(=O)CCn1nc(C)cc1C)C(C)(C)C,inactive
4,Cc1cccc(-n2ncc(C(=O)N3CCC(C)CC3)c2C2CCN(C(=O)OC(C)(C)C)CC2)c1,inactive
5,CC(=O)Nc1ccc(NC(=O)CN2CCCC(C)C2)c(Cl)c1 (stereo not given),inactive
6,CCOC(=O)N(Cc1ccccc1)C1CC1,inactive
7,O=C1N(c2ccccc2)C(=Nc2ccccc2)SC12CC2,inactive
8,Cc1cc(C)cc(C(=O)OCC(=O)NCCNC(=O)COC(=O)c2cc(C)cc(C)c2)c1,inactive
9,CCOCCn1ccc2c(OCC(=O)NCc3ccc(C)cc3)cccc2c1=O,inactive
10,CCCOc1ccc(Cn2c(O)cc(=O)[nH]c2=O)cc1,inactive
11,COc1ccc(/C=N/NS(=O)(=O)c2ccc(NC(C)=O)cc2)cc1,inactive
12,Nc1ccc(-n2nncc2-c2ccco2)cc1,inactive
13,CC1(C)O[C@@H]2CC3C4C[C@H](F)C5=CC(=O)C=CC5(C)C4C(O)CC3(C)[C@]2(C(=O)CO)O1 (stereo not given in full),inactive
14,COc1ccc(S(=O)(=O)N2CCC(C(=O)NCCC(=O)NCCc3cccc(F)c3)CC2)cc1,inactive
15,O=C1CN(C(=O)c2ccccc2F)C(c2ccc(F)cc2)c2cc(F)ccc2N1 (stereo not given),inactive
16,O=C(c1cccc(Cl)c1)N1CCN(Cc2ccccc2)CC1,inactive
17,CCCCOc1ccc(NC(=O)c2cc3c(n(-c4ccc(Cl)cc4)c2=O)CCCC3=O)cc1,inactive
18,CCCn1c(C)cc(-c2csc(NC(=O)CCc3nc4ccccc4c(=O)[nH]3)n2)c1C,23.1 µM (active)
19,Cn1nnnc1SCCNCc1ccc(Cl)c(Cl)c1,inactive
20,CCCCc1nnc(NC(=O)CS(=O)(=O)Cc2ccccc2)s1,inactive
21,Nc1ccc(-c2nnc(-c3ccccc3)o2)cc1,inactive
22,CC(=O)NC(=S)NNC(=O)c1ccc(Br)cc1,6.51 µM (active)
23,CCc1nc2c(OCc3ccc(Cl)cc3Cl)cccn2c1N(C)C(=O)C(C)C,7.31 µM (active)
24,O=C(NNC(=O)C1CCN(c2ncccn2)CC1)c1ccccc1,inactive
25,Cc1cccc(-n2nc3c(c2NC(=O)c2cc4ccccc4o2)CS(=O)(=O)C3)c1,inactive
26,COc1ccc(/C=N/NC(=O)c2ccccc2)cc1OS(=O)(=O)c1ccccc1,inactive
27,CCC1C(=O)c2ccccc2N(C)C1=O (stereo not given),inactive

row,Compound,Potency
1,COc1cc(/C=C(\C#N)c2nc3ccccc3[nH]2)ccc1O,25.9 µM (active)
2,Cc1ccc(Cn2c(C)c3cnn(CC(=O)NCCN4CCOCC4)c(=O)c3c2C)cc1,inactive
3,CC(=O)c1cccc(NC(=S)N2CCN(S(C)(=O)=O)CC2)c1,inactive
4,CC(C)Oc1ccc(CN2CCC2(C)C(=O)NCc2ccc(C(F)(F)F)cc2)cc1 (stereo not given),25.9 µM (active)
5,COc1cc(Cl)c(C)cc1NC(=O)COC(=O)c1cc(SC)ccc1Cl,inactive
6,Cc1cc(NC(=O)CSc2nnc(-c3ccco3)n2N)no1,inactive
7,Cc1noc(C)c1COc1ccccc1C(=O)N(C)CC(=O)Nc1cccc(F)c1,inactive
8,O=C(c1ccncc1)N1CCN(c2ccc3ccccc3n2)CC1,inactive
9,Cc1ccc(S(=O)(=O)N(CCc2ccccc2)c2ccc3c(c2)C2CC3CCN2C(=O)OCc2ccccc2)cc1 (stereo not given),20.6 µM (active)
10,O=C(CN1C(=O)c2cccnc2Oc2ccc(Cl)cc21)NCCc1ccccc1,inactive
11,COc1ccc(C2=NN(c3nc4ccccc4s3)C(=O)C2)cc1,20.6 µM (active)
12,Cn1c(N)c(C(=O)COC(=O)c2ccccc2NCc2ccco2)c(=O)n(C)c1=O,inactive
13,CCN(CC)C(=O)C1CCCN(Cc2cccc(Cl)c2)C1 (stereo not given),inactive
14,Cc1cc[n+](-c2[nH]c(=O)sc2/C=N/NC(=O)c2ccccc2[O-])cc1C,inactive
15,Cc1ccc(CN(Cc2cccnc2)C(=S)Nc2cc(Cl)ccc2C)cc1,13 µM (active)
16,Cc1ccc2[nH]c(=O)c(CN(CCCN(C)C)C(=O)Nc3cccc(Cl)c3)cc2c1,20.6 µM (active)
17,CN(C)S(=O)(=O)c1ccc(Cl)c(NC(=O)COC(=O)CC(NC(N)=O)c2ccc(Cl)cc2)c1 (stereo not given),inactive
18,CN(C)S(=O)(=O)c1ccc(NC(=O)COC(=O)c2n[nH]c3ccccc23)cc1,14.6 µM (active)
19,COCCNC(=O)c1ccc(S(=O)(=O)c2ccc(Cl)cc2)c(NC(C)=O)c1,inactive
20,CCOc1ccc(NC(=S)N2CCC(NC(=O)c3ccccc3)CC2)cc1,inactive
21,COc1cccc2cc(C(=O)N3CCN(C(=O)c4ccccc4)CC3)c(=O)oc12,inactive
22,CCNC(=S)N1CCN(S(=O)(=O)c2ccc(Cl)s2)CC1,inactive
23,C[C@@H](NC(=O)[C@@H]1Cc2ccccc2CN1)C(=O)NC1CCCC1,inactive
24,CCOc1ccc(CNCCSc2nnnn2C)cc1,inactive
25,Cc1cc(C)n2nc(C(=O)Nc3cccc(S(=O)(=O)N4CCOCC4)c3)nc2n1,inactive
26,Cc1ccc(-n2c3nc(=O)[nH]c(=O)c-3cc3c(Cl)cccc32)cc1,1.46 µM (active)
27,Cc1ccc(S(=O)(=O)N2CCCCC2)cc1NC(=O)c1cccnc1,inactive

row,Compound,Potency
1,COc1ccccc1S(=O)(=O)NCc1ccc(C(=O)N(C)Cc2ccc(F)cc2)cc1,20.6 µM (active)
2,COc1ccc(N(C(=O)CNC(=O)c2ccco2)C(C(=O)NCC2CCCO2)c2ccccc2)cc1Cl (stereo not given),inactive
3,COc1ccc(CCNC(=O)CSc2nnc3ccc(-c4ccncc4)nn23)cc1,inactive
4,COCc1cc(=O)oc2cc(NS(=O)(=O)c3ccc(C)cc3)ccc12,inactive
5,CSCCC(Nc1ccc(S(=O)(=O)N2CCOCC2)cc1[N+](=O)[O-])C(=O)OCC(=O)N(C(C)C)C(C)C (stereo not given),inactive
6,CC(=O)Nc1cccc(C(=O)Nc2nc(C)cs2)c1,inactive
7,CC(=O)c1cc(CN2CCC(n3nccc3NC(=O)c3ccccc3Cl)CC2)cs1,inactive
8,O=C(NC(Cc1ccccc1)C(=O)N1CCCC(C(F)(F)F)C1)c1ccccc1 (stereo not given),inactive
9,COc1cccc(-n2c(=O)c3c(C)c(C(=O)N(C)C)sc3n(CC(=O)NCCc3ccc(OC)c(OC)c3)c2=O)c1,inactive
10,CCOC(=O)c1c(CN(C)C)n(-c2ccccc2)c2cc(Br)c(O)cc12,inactive
11,Cc1[nH]c2ccccc2c1C(=O)CN1CCCC(C)C1 (stereo not given),inactive
12,CC1CCCC(C)N1C(=O)COC(=O)c1ccccc1C(=O)c1ccccc1 (stereo not given),inactive
13,O=C(NCc1ccco1)c1ccc(CS(=O)(=O)Cc2ccc(F)cc2)o1,inactive
14,CC(=O)N1C[C@@H](CO)[C@@H](N(C)C(=O)c2ccco2)C[C@H]1c1ccccc1,inactive
15,Cc1[nH]nc(-c2ccc(OCc3cnn(-c4ccccc4)c3)cc2O)c1Oc1ccc(Cl)cc1,18.4 µM (active)
16,Cc1ccc2c(Cl)c(C(=O)Nc3nn[nH]n3)sc2c1,inactive
17,O=S(=O)(NCc1ccccc1Br)c1ccccc1Br,inactive
18,O=c1[nH]c2ccccc2n1C1CCN(CCOc2ccccc2)CC1,3.66 µM (active)
19,O=C(c1cccc(C(=O)N2CCN(c3ccc(F)cc3)CC2)c1)N1CCN(c2ccc(F)cc2)CC1,14.6 µM (active)
20,COc1cc(NC(=O)c2nc3ccccc3nc2C)cc(OC)c1OC,inactive
21,CCOC(=O)CSC1=C(C#N)C(c2sccc2C)CC(=O)N1 (stereo not given),3.55 µM (active)
22,Cc1ccc(C(=O)O)cc1NC(=O)c1ccc(Cn2nc(C)c(Cl)c2C)o1,inactive
23,COc1ccc(-n2nc3c(c2NC(=O)c2ccc(N4C(=O)CCC4=O)cc2)CSC3)cc1,inactive
24,COc1ccc(CCNC(=O)COc2cc(C)cc3oc(=O)c(C)c(C)c23)cc1OC,inactive
25,Cc1ccc(NC(=O)[C@H](Cc2ccccc2)NC(=O)C2CCNCC2)cc1,inactive
26,CCOc1ccc(NC(=O)c2cc(S(=O)(=O)N3CCCC3)c[nH]2)cc1,inactive
27,COc1ccc(S(=O)(=O)Nc2cc(C)on2)cc1NC(C)=O,inactive

row,Compound,Potency
1,C=CCNC(=O)COC(=O)CNC(=O)c1cc(Cl)cc([N+](=O)[O-])c1,inactive
2,CC1=C(C(=O)OC2CCCCC2)C(c2ccccc2F)NC(=O)N1 (stereo not given),inactive
3,COc1ccc(S(=O)(=O)N(C)C[C@H]2OCc3cnnn3CCCC(=O)N([C@H](C)CO)C[C@H]2C)cc1,inactive
4,Cc1cn(C2OC[C@@H](O)[C@@H]2CO)c(=O)[nH]c1=O (stereo not given in full),inactive
5,Cc1ccc(-c2noc(CSc3nnc(-c4cccs4)n3C)n2)cc1,inactive
6,c1cncc(CNc2ccnc(-c3ccc4c(c3)OCO4)n2)c1,8.2 µM (active)
7,Cc1cccc(CSc2nnc(C)c(=O)n2N)c1,inactive
8,CCc1cccc(NC(=O)CCNS(=O)(=O)c2cccc3nonc23)c1,inactive
9,O=C(CC1CCCCC1)NCc1ccccc1,inactive
10,CCN1CCN(C(=O)CN(C)S(=O)(=O)c2ccc3ccccc3c2)CC1,inactive
11,COc1cccc(NC(=O)N2C3CCCC2CC(NC(C)=O)C3)c1 (stereo not given),inactive
12,Cc1ccc2nc(N3CCN(C(=O)c4ccco4)CC3)sc2c1,inactive
13,CC(C)C(=O)N1CC(=O)Nc2ccc(F)cc2C1c1ccc(F)cc1 (stereo not given),inactive
14,Cn1c(=O)oc2cc(S(=O)(=O)CCC(=O)NCCc3ccc(Cl)cc3)ccc21,inactive
15,O=C(/C=C/c1ccc(F)cc1)Nc1cccc(S(=O)(=O)Nc2cccc(C(F)(F)F)c2)c1,14.6 µM (active)
16,N#Cc1c(N)nc2c3c(sc(=N)c2c1N)NC(=O)CC3c1ccccc1Cl (stereo not given),inactive
17,COC1=C/C(=C/c2c(N)n3nc(CC(=O)N4CCOCC4)sc3nc2=O)C=CC1=O,inactive
18,CC(=O)Nc1ccc2nc(NC(=O)CS(=O)(=O)c3ccc(F)cc3)sc2c1,inactive
19,Nc1ccccc1N,inactive and 4.86 µM (active)
20,CC(C)Cc1nnc(N)s1,inactive
21,COc1ccc(C2Nc3ccc(NC(=O)COC(C)=O)cc3C(=O)N2Cc2ccccc2)cc1COc1ccc(NC(C)=O)cc1 (stereo not given),17.8 µM (active)
22,CCNC(=S)N(CCN(CC)CC)Cc1cc2cc3c(cc2[nH]c1=O)OCO3,inactive
23,NC(=O)C1CCN(C(=O)/C(=C/c2ccco2)NC(=O)c2ccccc2)CC1,inactive
24,CCN(CC(=O)Nc1ccccc1C(F)(F)F)C(=O)C1CCN(C(=O)Nc2ccccc2)CC1,inactive
